Test results reported in PubChem BioAssay AID493194 (Broad Institute, 2011).
Results with a measured potency or affinity are listed apart. Records with an inconclusive call do not appear. The source made the active and inactive calls.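 Rule for the calls: active = a valid curve of falling signal whose half-effect concentration is at most ten times the top tested dose; inconclusive = flat curve at 30 to 70% inhibition, or poor fit; inactive = signal rise, flat within 30%, or potency beyond limit.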

Molecular target: Scavenger receptor class B member 1 (Mus musculus) (UniProt Q61009)
Sequence (Q61009 whole entry, looked up): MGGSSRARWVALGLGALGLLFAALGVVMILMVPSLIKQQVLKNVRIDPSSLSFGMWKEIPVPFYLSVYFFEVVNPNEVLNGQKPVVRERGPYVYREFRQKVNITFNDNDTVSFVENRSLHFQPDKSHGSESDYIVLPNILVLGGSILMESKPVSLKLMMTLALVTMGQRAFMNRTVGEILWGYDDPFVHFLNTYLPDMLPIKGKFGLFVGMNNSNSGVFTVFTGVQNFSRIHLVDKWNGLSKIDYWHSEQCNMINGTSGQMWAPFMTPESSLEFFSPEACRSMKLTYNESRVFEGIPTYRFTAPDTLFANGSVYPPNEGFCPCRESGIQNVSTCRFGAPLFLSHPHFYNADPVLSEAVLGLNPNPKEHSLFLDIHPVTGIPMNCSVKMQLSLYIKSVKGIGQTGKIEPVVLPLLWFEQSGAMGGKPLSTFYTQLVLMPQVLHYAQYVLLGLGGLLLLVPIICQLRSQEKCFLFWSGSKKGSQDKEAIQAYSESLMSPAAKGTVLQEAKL
Assay: inhibitors of SR-BI mediated HDL lipid uptake, dose response, ldlA[mSR-BI] cells, fluorescence, cherry pick (AID 493194);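 note: CHO cells lacking LDL receptor and overexpressing mouse SR-BI; cellular uptake of fluorescently labeled HDL measured as cell fluorescence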
Conditions: CHO ldlA[mSR-BI] DiI-HDL uptake fluorescence, 3 h; series mostly up to 35 µM

outcome, inactive:
COc1ccc(OCCSc2nnc(-c3cccnc3)n2N)cc1
Cn1nc(-c2ccc(Cl)cc2)c2cc(C(=O)NCCCN3CCOCC3)sc21
CCC(=O)Nc1ccccc1-c1nnn(CC(=O)N2c3ccccc3CC2C)n1 (stereo not drawn)
Cc1cccc(Nc2ccccc2C(=O)OCC(=O)N(C)C2CCS(=O)(=O)C2)c1C (stereo not drawn)
CCOC(=O)C1=C(CNCCOc2ccc(OC)cc2)NC(=O)NC1c1ccc2c(c1)OCO2 (stereo not drawn)
Cc1c(C(=O)N2CC3(CC(c4cccc(NC(=O)CC(c5ccccc5)c5ccccc5)c4)=NO3)C[C@@H]2C(N)=O)cc([N+](=O)[O-])cc1[N+](=O)[O-] (stereo partly drawn)
COc1ccc(-c2nc(-c3ccc(O)cc3O)cs2)cc1OC
Cc1cc(C)cc(N(CCC#N)C(=O)COC(=O)CCc2c[nH]c3ccccc23)c1
Cn1c(CCN2CCN(c3ccccn3)CC2)nc2cc(NS(=O)(=O)c3ccc(Cl)cc3)ccc21
COc1ccc(NC(=O)N2CCN(c3nc(-c4cccc(OC)c4)cs3)CC2)cc1
Cc1sc(NC(=O)Cc2ccc3c(c2)OCO3)nc1-c1ccc2c(c1)CCN2C(=O)c1cccc(F)c1
N#Cc1ccccc1S(=O)(=O)N1CCN(C(=O)C2CC(=O)N(c3ccc4c(c3)OCCO4)C2)CC1 (stereo not drawn)
COC(=O)c1c(C)[nH]c(C(=O)C(C)OC(=O)C2CC(=O)N(c3ccc(C)cc3)C2)c1C (stereo not drawn)
O=C(NC1CC2CCCC(C1)N2C(=O)N1CCCCC1)C1CCCCC1 (stereo not drawn)
COc1ccc2c(c1)OC[C@H]1[C@H]2N2C(=O)c3cc(Cl)ccc3NC(=O)[C@@]2(C)[C@H]1c1ccccc1
CCOc1ccccc1COC(=O)c1cccc(-n2cnnn2)c1
COc1cccc2c1cc1c(=O)n(CC(=O)N3CCN(c4cccc(C)c4C)CC3)nc(C)n12
COc1ccc([C@H]2CC(=O)C=C(c3cccc4c3sc3ccccc34)C2)cc1OC
CC(=O)c1ccc(-c2ccc(C(=O)Nc3nc(C)c(C(C)=O)s3)o2)cc1
N#CCCN(C(=O)COC(=O)CCc1c[nH]c2ccccc12)c1ccc(F)cc1
COc1ccc([C@H]2/C=C\CN(S(=O)(=O)c3ccc4ccccc4c3)[C@@H](C)C(=O)N2Cc2ccc(F)cc2)cc1
COc1ccc(C2C(C#N)=C(N)N(c3ccccc3C#N)C3=C2C(=O)CCC3)cc1CN1CCCC1 (stereo not drawn)
Cc1ccc2c(c1)C(=O)C(=O)N2CC(=O)Nc1ccc(N2CCOCC2)cc1
O=C(CCCC(=O)N(CC(=O)NC1CCCC1)C1CCCC1)Nc1ccccn1
COc1ccc(OC)c(NC(=O)CCC(=O)N(Cc2ccc(OC)c(OC)c2)c2nccs2)c1
Cc1ccccc1C(=O)NC1CC2CCCC(C1)N2C(=O)Nc1ccccc1 (stereo not drawn)
COc1ccccc1NC(=O)CN1CCN(CC(=O)Nc2ccc(OCc3ccccc3)cc2)CC1
Cc1ccc(-c2cc(C(F)F)n3ncc(C(=O)N4CCN(c5cccc(C)c5C)CC4)c3n2)cc1
Cn1c(C(=O)N2CCC(C(=O)N3CCN(Cc4ccc5c(c4)OCO5)CC3)CC2)cc2sccc21
COc1cc(OC)cc(C(=O)N[C@H](C(=O)Nc2nc(-c3cc(OC)ccc3OC)cs2)C(C)C)c1
CC(C(=O)NCc1ccccc1)N(Cc1ccccc1Cl)C(=O)c1snc(C(N)=O)c1N (stereo not drawn)
CCN(CC)C(=O)c1cccc(NC(=O)c2cc(C3CC3)nc3c2cnn3C(C)C)c1
CCOC(=O)N1CCN(CC(O)COC2CC(C)CCC2C(C)C)CC1 (stereo not drawn)
CCCCC(=O)Nc1cccc(NC(=O)c2ccccc2Br)c1
Cc1ccc(Sc2nc(-c3ccccc3)nnc2C(F)(F)F)cc1
CC1CN(c2oc(COc3ccc(Cl)cc3Cl)nc2C#N)CC(C)O1 (stereo not drawn)
CCCn1c(=O)[nH]c(=O)c2c1nc(-c1ccc(OC(F)(F)C(F)C(F)(F)F)cc1)n2CCOC (stereo not drawn)
CCC(C)c1ccccc1N1CC(C(=O)N2CCN(S(=O)(=O)c3ccccc3Br)CC2)CC1=O (stereo not drawn)
